These results are taken from PubChem BioAssay.

Values without a mark were called inactive. How the calls were made is not given here.

The target of this assay is Pantothenate synthetase (Mycobacterium tuberculosis (strain ATCC 25618 / H37Rv)) (UniProt P9WIL5). The experiment in a line: Recombinant Mtb pantothenate synthetase (PanC) inhibitors, coupled enzyme, confirmatory (AID 375).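 Further: 0% = full reaction with vehicle and 100% = no enzyme background.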 The note with it: coupled enzyme assay; at 10 µM, stronger effect = higher value.
Chain of Pantothenate synthetase (Mycobacterium tuberculosis (strain ATCC 25618 / H37Rv)) (P9WIL5 whole entry, looked up): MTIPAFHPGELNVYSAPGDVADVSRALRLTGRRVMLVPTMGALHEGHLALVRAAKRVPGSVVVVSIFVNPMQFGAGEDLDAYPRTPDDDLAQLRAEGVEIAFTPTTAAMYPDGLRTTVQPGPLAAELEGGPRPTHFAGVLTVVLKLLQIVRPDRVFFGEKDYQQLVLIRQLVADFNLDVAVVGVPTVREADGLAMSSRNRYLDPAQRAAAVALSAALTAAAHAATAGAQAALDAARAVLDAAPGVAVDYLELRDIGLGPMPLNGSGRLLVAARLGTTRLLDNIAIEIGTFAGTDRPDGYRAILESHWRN
In the case of `CCOC(=O)c1cc2c(=O)n3cccc(C)c3nc2n(CC2CCCO2)c1=NC(C)=O` (configuration not stated), the inhibition (usually the share of the control response that was lost under treatment) is 7%. With `CN1C(=O)c2c(sc3c2CCCC3)NC1c1ccccc1O` (configuration not stated) the figure was 0%. The result for `CC1Cc2ccccc2N1C(=O)Cc1cccs1` (configuration not stated) reads 3%; that for `CC1=C(C(N)=O)C(c2ccccn2)n2nc(SCc3ccccc3)nc2N1` (configuration not stated), 0%. With `CC1CCCN(S(=O)(=O)c2ccc(C(=O)Nc3nnc(-c4ccccc4Cl)o3)cc2)C1` (configuration not stated), the inhibition is 0%. For `CCOc1cc(C2C3=C(CCCC3=O)N(C)C3=C2C(=O)CCC3)cc(Cl)c1O`, the inhibition is 0%. With `Cc1ccc(NC(=O)CSc2nnc(-c3ccc(S(=O)(=O)N4CCOCC4)cc3)n2C)cc1` the figure was 1%. The result for `c1ccc(CN2CCN(c3ncnc4c3[nH]c3ccccc34)CC2)cc1` reads 5%; that for `CS(=O)(=O)N1CCCC(C(=O)NCc2ccccc2Cl)C1` (configuration not stated), 0%; that for `CC12COC3(C(=O)Nc4ccc(Cl)cn4)CC1CCC32C` (configuration not stated), 0%. On to `O=S(=O)(NCC1CCCO1)c1ccc(S(=O)(=O)N2CCc3ccccc3C2)cc1` (configuration not stated), for which the inhibition is 5%.

With `CCOC(=O)CCNC(=O)Nc1ccc2nc(C)n(Cc3ccccc3Cl)c(=O)c2c1`, the inhibition is 5%.

`Cc1cc(C)cc(NC(=O)c2nnn(Cc3cc(C)ccc3C)c2N)c1`: the inhibition is 0%. Take `COc1ccc(CNc2nc(NCc3ccc(OC)cc3)n(S(C)(=O)=O)n2)cc1`: the inhibition was 0%.

In the case of `CCC(NC(C)C)C(O)c1ccc(O)c(O)c1` (configuration not stated), the inhibition is 0%. As to `OCc1cn(-c2ccccc2)nc1-c1ccc2c(c1)OCCO2`, the inhibition was 0%. The result for `O=C(Nc1ccc2c(c1)nc1n2CCN(Cc2ccccc2)C1)c1cccs1` reads 0%; that for `Nc1nnnn1/N=C/c1ccccc1OCc1ccccc1`, 0%. The result for `O=C(COc1ncnc2ccccc12)NCc1ccc2c(c1)OCO2` reads 0%. On to `CCOC(=O)c1cnc(-n2nc(C)cc2C)nc1N1CC(C)OC(C)C1` (configuration not stated), for which the inhibition was 0%. On to `CCOC(=O)NC(c1ccccc1)C1CCCCC1=O` (configuration not stated), for which the inhibition was 0%. With `Cc1nnc(SCC(=O)N2CCC(C(N)=O)CC2)s1` the figure was 0%.
